Source: PubChem
Compounds with a hit are over-represented: about 2.4% of the library has one in this group of screens.
D2 ag-1 – Beta-Arrestin HTS for Positive Allosteric Modulators of the Human D2 Dopamine Receptor: Agonists | D(2) dopamine receptor (Homo sapiens), P14416 | DiscoveRx PathHunter D2 beta-arrestin, luminescence, 90 min; 100% = 57 uM dopamine signal | activation, % (concentration not given with the values) | hit rate 0.084% among 360,000; in the data active means activation above about 40%
Target sequence (P14416 whole entry, looked up): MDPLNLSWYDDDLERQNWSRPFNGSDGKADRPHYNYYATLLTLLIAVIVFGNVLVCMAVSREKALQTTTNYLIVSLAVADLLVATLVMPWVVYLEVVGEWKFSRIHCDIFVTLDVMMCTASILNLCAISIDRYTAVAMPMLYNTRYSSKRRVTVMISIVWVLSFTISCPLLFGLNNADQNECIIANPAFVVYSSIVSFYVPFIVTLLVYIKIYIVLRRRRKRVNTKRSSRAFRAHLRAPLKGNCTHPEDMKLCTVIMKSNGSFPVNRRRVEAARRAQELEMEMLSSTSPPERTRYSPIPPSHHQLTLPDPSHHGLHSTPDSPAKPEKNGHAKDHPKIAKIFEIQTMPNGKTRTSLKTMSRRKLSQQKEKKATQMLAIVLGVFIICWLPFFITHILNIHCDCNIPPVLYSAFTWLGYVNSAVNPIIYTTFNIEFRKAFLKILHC
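Agonist mode: compounds alone added to overnight-plated D2 PathHunter cells for 90 min at 37 C, with 57 uM final dopamine (EC100) defining full response. Beta-arrestin recruitment detected by chemiluminescent reagent, read after 1 h at ambient temperature.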
D2 PAM-1 – HTS Assay for Positive Allosteric Modulators of the Human D2 Dopamine Receptor: Primary Screen for Potentiators; HEK293 T-REx D2, calcium flux, EC20 dopamine potentiation; potentiation, % at 10 µM; hit rate 0.34% among 340,000;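 active means potentiation over 3 SD above the plate norm, cut at about 30% in these data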; further: 0% is about no effect
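Potentiation of an EC20 dopamine calcium response is measured in a force-coupled, tetracycline-inducible Hek293 Trex D2 line. Compound-only kinetic reads over 180 s flag agonists before dopamine addition.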
D2 PAM-2 – Beta-Arrestin HTS for Positive Allosteric Modulators of the Human D2 Dopamine Receptor: Potentiators; DiscoveRx D2 beta-arrestin cells, luminescence, 90 min; 100% = 57 uM dopamine signal; hit rate 0.23% among 360,000; potentiation, % (test concentration not listed); AID 624464, 2012; D(2) dopamine receptor (Homo sapiens), P14416; in the data active means potentiation above about 50%
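PathHunter beta-arrestin assay in DiscoveRx D2 cells. Compounds were added with an EC20 of dopamine (50 nM final) for 90 min at 37 deg C. Luminescence was read 1 h after detection reagent, with 57 uM dopamine as the EC100 control.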
D2 antag – HTS Assay for Allosteric Antagonists of the Human D2 Dopamine Receptor: Primary Screen for Antagonists; D(2) dopamine receptor (Homo sapiens), P14416; HEK293 TREx D2 cells, calcium flux, dopamine EC80; inhibition, % at 10 µM; hit rate 2% among 340,000; in the data active means inhibition above about 30%; inactive means below that, where a call was filed; further: 0% is about no effect
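Calcium flux kinetic readout in an inducible HEK293 TREx D2 line plated overnight at 30 C. After 180 s compound exposure, an EC80 dopamine challenge follows with another 180 s kinetic read to detect antagonism.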
D2 ag-2 – HTS Assay for Allosteric Agonists of the Human D2 Dopamine Receptor: Primary Screen for Agonists | hit rate 0.53% among 340,000 | activation, % at 2 µM | D(2) dopamine receptor (Homo sapiens), P14416 | HEK293 T-REx D2 cells, calcium flux agonist mode;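 active means activation over 3 SD above normal in the single-dose calcium agonist read, cut at about 30% in these data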; further: 0% is about no effect
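Agonism is scored from calcium flux in a force-coupled, inducible HEK293 cell line expressing D2, read kinetically for 180 s after compound addition against dopamine controls.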
* = called active by the depositor.

Results for CN(C)S(=O)(=O)c1ccc(Cl)c(NC(=O)CN2CCCCCC2)c1 ?
D2 ag-1: -2.6; D2 PAM-1: -29.6; D2 PAM-2: -22.5; D2 antag: 34.0*; D2 ag-2: -2.9

How did COc1ccc2nc(NC(=O)Nc3ccccc3)sc2c1 do in these assays?
D2 ag-1: 2.0; D2 PAM-1: -3.9; D2 PAM-2: -5.8; D2 antag: 23.9; D2 ag-2: 1.6

How did CC(C)c1ccc(S(=O)(=O)NCc2nc3cccnc3n2Cc2ccc(F)cc2)cc1 do in these assays?
D2 PAM-1: 6.0; D2 ag-2: 0.2

What do the screens show for `CCOC(=O)c1ccc(NC(=O)CC2C(=O)OCCN2CC)cc1` (centres undefined)?
D2 ag-1: -5.3; D2 PAM-1: -4.5; D2 PAM-2: -2.5; D2 antag: 47.7*; D2 ag-2: -1.0

Results for CCCN1C=CC(=C/C=C(\C#N)C(=O)OCC)C=C1 ?
D2 PAM-1: 0.2; D2 antag: -6.2; D2 ag-2: 34.5*

Results for O=C1OC(c2ccccc2)(c2ccc(O)cc2)c2ccccc21 (centres undefined) ?
D2 ag-1: -0.7; D2 PAM-2: -2.3

How did CC(=O)Nc1nonc1-c1nnc(SCc2ccc(F)cc2)n1C do in these assays?
D2 PAM-1: -8.3

What do the screens show for `CCOC(=O)CC(NC(=O)c1cc2c(=O)n3cccc(C)c3nc2s1)c1ccc(OCC)c(OC)c1` (centres undefined)?
D2 PAM-1: 6.8; D2 ag-2: -0.7

What do the screens show for `Cc1ccc(NC(=O)C(=O)NCC(c2cccnc2)N2CCN(Cc3ccccc3)CC2)cc1C` (centres undefined)?
D2 PAM-1: -5.4; D2 ag-2: 0.0

How did N/C(Cc1ccc([N+](=O)[O-])cc1)=N\OC(=O)C(c1ccccc1)c1ccccc1 do in these assays?
D2 ag-1: 12.3; D2 PAM-1: -5.5; D2 PAM-2: 89.4*; D2 antag: 12.3; D2 ag-2: 0.0

What do the screens show for `Cc1ccc(NC(=O)c2c(NC(=O)c3ccco3)sc3c2CCC(C(C)(C)C)C3)c(C)c1` (centres undefined)?
D2 PAM-1: -4.0; D2 ag-2: 1.8

How did CC(C)OCCCNc1ncnc2c1nc1n2CCCC1 do in these assays?
D2 ag-1: -2.2; D2 PAM-1: 13.1; D2 PAM-2: -2.7; D2 antag: 32.5*; D2 ag-2: -0.1

Results for COc1ccc(OC)c(NC(=O)CCN2CCN(c3ccccc3F)CC2)c1 ?
D2 ag-1: inconclusive; D2 PAM-1: 17.7; D2 PAM-2: 1.5; D2 antag: -12.3; D2 ag-2: -1.2

What do the screens show for `O=C1C(Cl)=C(N2CCN(Cc3ccccc3)CC2)C(=O)N1c1ccccc1`?
D2 ag-1: -2.9; D2 PAM-1: -10.7; D2 PAM-2: -15.1; D2 antag: 36.7*; D2 ag-2: -0.5

What do the screens show for `CN1C(=O)c2ccccc2Sc2ccc(NC(=O)N3CCN(c4ccc(F)cc4)CC3)cc21`?
D2 PAM-1: 1.4; D2 ag-2: -1.1

What do the screens show for `COc1ccc(OC)c(NC(=O)c2c(NCc3ccc(C)o3)sc3c2CCC(C)C3)c1` (centres undefined)?
D2 PAM-1: 18.1; D2 ag-2: 0.9

How did CCOC(=O)N1CCN(CCC(=O)Nc2ccc(OC)cc2)CC1 do in these assays?
D2 ag-1: -2.7; D2 PAM-1: -0.6; D2 PAM-2: -6.7; D2 antag: -17.9; D2 ag-2: 0.9

Results for O=C(COC(=O)CNS(=O)(=O)c1ccc2ccccc2c1)Nc1ccccc1Sc1ccccc1 ?
D2 ag-1: 1.6; D2 PAM-1: -21.6; D2 PAM-2: 4.1; D2 antag: 16.7; D2 ag-2: 34.5*

What do the screens show for `COc1ccc(NC(=O)c2cn(-c3ccccc3)nc2-c2ccncc2)cc1`?
D2 ag-1: 5.6; D2 PAM-1: -20.6; D2 PAM-2: -9.3; D2 antag: 68.4*; D2 ag-2: -1.0

How did Cc1cccc(NC(=O)c2cn(-c3ccccc3)nc2-c2ccccc2)c1C do in these assays?
D2 PAM-1: -2.3; D2 ag-2: 1.3

What do the screens show for `CC(=O)c1cccc(NC(=O)c2sc(-n3nc(C)c(CCC(C)C)c3C)nc2C)c1`?
D2 PAM-1: -11.3; D2 ag-2: 1.2

What do the screens show for `COc1ccc(-c2nnc(SCC(=O)Nc3cccc(C(F)(F)F)c3)nc2-c2ccc(OC)cc2)cc1`?
D2 PAM-1: 6.0; D2 ag-2: 0.8

What do the screens show for `COc1ccc(OC)c(CNC(=O)c2cc(=O)[nH]c3ccc(S(=O)(=O)N4CCCCC4C)cc23)c1` (centres undefined)?
D2 PAM-1: 7.8; D2 ag-2: -0.2

What do the screens show for `COC(=O)C(Cc1ccccc1)NC(=O)CCC(=O)NC(C)CCc1ccccc1` (centres undefined)?
D2 ag-1: -1.5; D2 PAM-1: -5.7; D2 PAM-2: -2.4; D2 antag: -0.2; D2 ag-2: 0.3

How did COc1cc(/C=C2\SC(=S)N(CCCCC(=O)O)C2=O)ccc1OS(=O)(=O)c1ccc(C)cc1 do in these assays?
D2 ag-1: 4.6; D2 PAM-1: -9.2; D2 PAM-2: inconclusive; D2 antag: 32.1*; D2 ag-2: 1.6

Results for COc1ccc(/C=N/N(C(C)=O)c2nc(-c3ccc(C)cc3)cs2)cc1 ?
D2 ag-1: -1.0; D2 PAM-1: 30.1*; D2 PAM-2: 17.6; D2 antag: -21.3; D2 ag-2: -1.1

How did COc1cc(C(=O)OCC(=O)Nc2ccccc2C(=O)NC2CC2)c([N+](=O)[O-])cc1OC do in these assays?
D2 ag-1: -1.2; D2 PAM-1: -9.7; D2 PAM-2: -0.1; D2 antag: 34.1*; D2 ag-2: -0.2

Results for Cc1ccc(-n2ncc3c(SCC(=O)NNC(=O)c4ccco4)ncnc32)cc1 ?
D2 ag-1: 1.3; D2 PAM-1: 32.4*; D2 PAM-2: -3.1; D2 antag: -0.8; D2 ag-2: 0.1

What do the screens show for `CN(C(=O)c1ccc(COc2ccccc2Br)o1)c1ccccc1`?
D2 ag-1: 2.9; D2 PAM-1: -15.9; D2 PAM-2: -2.0; D2 antag: 44.2*; D2 ag-2: -1.2

What do the screens show for `C=CCn1c(C)cc(C(=O)COC(=O)/C=C/c2cccc(OC)c2)c1C`?
D2 ag-1: -0.8; D2 PAM-1: 4.8; D2 PAM-2: 1.3; D2 antag: 42.0*; D2 ag-2: -2.0

Results for Fc1ccc(N2CCN(Cc3c[nH]c4ccccc34)CC2)cc1 ?
D2 PAM-1: -22.8; D2 antag: 92.8*; D2 ag-2: 2.3
